T1: UNK ZnF1-3 (human, UniProt Q9C0B0 31-174)
T1 sequence: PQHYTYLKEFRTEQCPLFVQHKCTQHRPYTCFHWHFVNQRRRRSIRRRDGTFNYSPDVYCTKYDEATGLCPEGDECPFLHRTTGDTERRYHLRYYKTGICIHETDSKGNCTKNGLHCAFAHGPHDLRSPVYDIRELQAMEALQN

B1: chr15:76911001:76911002:-_ENSMUSG00000033565_ENSMUST00000166610|mus_hu|motif|central (ssRNA)
RNA: GGGAGUUCUACAGUCCGACGAUCAAGAGCAUGACAAAAUAAAAACACACAAAUUUACGUCUGAUGUUCACCUUGCCCACGGUUUUUUUUUCCUAUCUUAAAACAGUGCAAACAGGUAACUUAUGCUUUUAAAACACCACGACCCAACAGAGGAUUGAGCAUCA
B2: chr17:17165348:17165349:-_ENSG00000141030_ENST00000268717|hu_mus|motif|central (ssRNA)
RNA: GGGAGUUCUACAGUCCGACGAUCUAUUUGAGAGGUGUAUUUAGGCAGCUGUUGUACUUUGCCAAGUAAUAUCAAAGACACGGGAAUAUACUUUUUAUAUGAUUCCAACAUGAUAUGGCUGACGGCCAUGGCAGGAGUAGUUAUCAACAGAGGAUUGAGCAUCA
B3: chr8:74858975:74858976:-_ENSG00000154582_ENST00000284811|hu_mus|hu_hu_hu_mus_True|8_48 (ssRNA)
RNA: GGGAGUUCUACAGUCCGACGAUCGACCUUGUAGGUAAAAUACAUGCACACUUUUGAUAGCACAUGUGAGGGGAUCUCUCUAAAAUUGACCUCAUUGGUUUCAUUCUCAGCAAACUGACCUGGACCACUCAACAUGGCCUUUAUCAACAGAGGAUUGAGCAUCA
B4: chr2:48026839:48026840:+_ENSG00000116062_ENST00000540021|hu_hu|hu_hu_hu_mus_False|48_88 (ssRNA)
RNA: GGGAGUUCUACAGUCCGACGAUCAUAGUGAGCCACUAGCGUCCUAAAUCUCGAACAGUGGCGGUCAUCCGAAAACUGGCCGAUGAAAAACUUUCCCAGUGAAGUGUCCACAAAGCAAACACCAUACACACGAGUGUGACCAGACAACAGAGGAUUGAGCAUCA
B5: chr11:86535762:86535763:-_ENSMUSG00000047126_ENSMUST00000103186|mus_hu|FALSE|FALSE (ssRNA)
RNA: GGGAGUUCUACAGUCCGACGAUCUGCAAAGCACUGAAUGACUUUAUUUGGGACGUUAGCCCUUAGGUACACACUAAGUGCCAAUGUAGGGUCCACAGAUUUCACAAGAUCACCCAGUUCUUCAGAACAUUCCAGCUUAUCUUCCAACAGAGGAUUGAGCAUCA
B6: chr7:118226368:118226369:-_ENSMUSG00000005610_ENSMUST00000162415|mus_hu|FALSE|FALSE (ssRNA)
RNA: GGGAGUUCUACAGUCCGACGAUCCAGCAGCUGCCACCGCAGCUGCCUCCUCAGGAUCCGGUCGUCGGGGAUAGGGAAGGGAGGGGAAAGGGGAACGGAAAACAAAAAAAAGGGGGAGGGAAGGGGGAGGAAGGAGUCGGGGACCAACAGAGGAUUGAGCAUCA
B7: chr19:8913615:8913616:-_ENSMUSG00000071658_ENSMUST00000096259|mus_hu|mus_mus_mus_hu_False|18_18 (ssRNA)
RNA: GGGAGUUCUACAGUCCGACGAUCAGGGUACCAAAACCUUCUGCCUGAAAUGGGUGCCCCACCCAGUAGGGAGUUGCAGCUGAAAGUAUCUGAUGCAGAAGCAGUGACUAUACGAAAGGUCACUAGAGGGGAGGGCCAGGCCAGCAACAGAGGAUUGAGCAUCA
B8: chr17:65740002:65740003:+_ENSG00000130935_ENST00000581375|hu_hu|hu_hu_hu_mus_False|98_108 (ssRNA)
RNA: GGGAGUUCUACAGUCCGACGAUCAACCCGUUCUUGCCUGGAUGAAGAACAGGAAGAUUCAUAUUAAAAAAAAUAUAUAUCCAUCAAGUUAGGUGUGGUGGCCACACCUUUACUCCCAGCACUUUGGGAGGUGGAUCUCUGAGUCAACAGAGGAUUGAGCAUCA
B9: chr7:90019433:90019434:+_ENSMUSG00000057706_ENSMUST00000082237|mus_hu|motif|central (ssRNA)
RNA: GGGAGUUCUACAGUCCGACGAUCAAAUAAUACAGUGUUCUUUGCCAUAAGGCCAUACUAAAAUAAAAAGAUUUAACCCAGCGGCAAAAAAGUUCACUGAACUUAAAUUAAAAUACUUGUAAACAUCUUUGCAAUAUGAAAUAUCAACAGAGGAUUGAGCAUCA
B10: chr4:107545374:107545375:+_ENSMUSG00000028613_ENSMUST00000106731|mus_hu|FALSE|FALSE (ssRNA)
RNA: GGGAGUUCUACAGUCCGACGAUCUGAUGGAUAGCCACAAAGCAUAAUCAUCUUAUUUACAAAAAACAAAUGCCCCAAAACCUAAAAAAGCCCCCCCAGCAACCAAACAUCUUCUGUAAAUAUAGUUUUUAAAUGAUGAGUAAGCAACAGAGGAUUGAGCAUCA
B11: chr18:43483763:43483764:-_ENSMUSG00000024501_ENSMUST00000121805|mus_mus|FALSE|FALSE (ssRNA)
RNA: GGGAGUUCUACAGUCCGACGAUCUGCAGAAUCUACCUUAGUGGCCUGUCUGAUCGCAUGCAUGUAAGUGGGGGUGGGGUGGGGGUGGGGUUCAAAGAAAUUGAGAGUAUGCAAAAACAGAAACCAAAGCAAUUCAUAAAGCUACAACAGAGGAUUGAGCAUCA
B12: chr7:56126341:56126342:+_ENSG00000146731_ENST00000540286|hu_mus|hu_hu_hu_mus_True|8_78 (ssRNA)
RNA: GGGAGUUCUACAGUCCGACGAUCCAUGUUUCUCCUCUUGGCUCUGCGCAGAGCUACUAUGCCUUCUUUCGCAAGGGCAUCUAAGGAAAAGGGGUCAAUCCCCUUUUGAUUAAUAACGACAAAUCCUUUAUCUGAAUCACCACACAACAGAGGAUUGAGCAUCA
B13: 160625162_160625282_3606_3pUTR_ENSG00000136536_ENST00000259050|human|control|control (ssRNA)
RNA: GGGAGUUCUACAGUCCGACGAUCAAAACUACCACCCUUAAAUUUUAUAUUUUUGCUUUAAGACAGACAAUGCAAAGGUAACUGGCAAGAGGUGAGCAAAUGUUUUAGAACAUUUAUAUUAUUGCUUAAAAUGAGAUUUGAAAUCAACAGAGGAUUGAGCAUCA
B14: chr16:2758876:2758877:+_ENSG00000167977_ENST00000301738|hu_hu|FALSE|FALSE (ssRNA)
RNA: GGGAGUUCUACAGUCCGACGAUCAAUUUUAGUGAAUUAAGUCUUAAUAUCUUUAAAUUAAAAAAACCACAAGCCUAUCUACUAUGUCAAGGUCAAAAAUCAAACAACGCUAAGCGGCCAGCAGCUCCCCAGAGAGGAUGCCCACAACAGAGGAUUGAGCAUCA
B15: 62932219_62936930_2744_CDS_ENSG00000061987_ENST00000546600|human|control|control (ssRNA)
RNA: GGGAGUUCUACAGUCCGACGAUCCAUAUUAACUAAACCAGUUUCUAACAAUUUGGCAACAGCAAAAAGAGAUGGUUCCUUAUUAUUUCCAUAGGCCAUAUCCAUUGCUUCUAGAGACAAGGAGCAAAGUGCAUUUAUUAAAUGCAACAGAGGAUUGAGCAUCA
B16: chr7:90019490:90019491:+_ENSMUSG00000057706_ENSMUST00000082237|mus_mus|FALSE|FALSE (ssRNA)
RNA: GGGAGUUCUACAGUCCGACGAUCUCCGUCACAAUCGUGUGAUUAUUAAAAUAAUACAGUGUUCUUUGCCAUAAGGCCAUACUAAAAAUAAAAAGAUUUAACCCAGCUACAAAAAAGUUCACUGAACUUAAAUUAAAAUACUUGCAACAGAGGAUUGAGCAUCA
B17: chr18:43483763:43483764:-_ENSMUSG00000024501_ENSMUST00000121805|mus_hu|FALSE|FALSE (ssRNA)
RNA: GGGAGUUCUACAGUCCGACGAUCGCAGACUCUUUUACCUUAGUGGCCUGUCUGAUUGCAUGCAUGUAAAUGGGGGGAGGGGAGUCAAACAAAUCAAGGCUAUGCAUAAACAGAAAACAAAGCAAUAUUCGUAAAGCUAGGCAACAACAGAGGAUUGAGCAUCA
B18: chr7:90019433:90019434:+_ENSMUSG00000057706_ENSMUST00000082237|mus_hu|mus_mus_mus_hu_True|78_98 (ssRNA)
RNA: B9 RNA with U38C, C39U, U42G, G43C, C45A, A46U, C57U, U58A, G82U, G83A
B19: chr1:10192443:10192444:+_ENSG00000130939_ENST00000377157|hu_hu|FALSE|FALSE (ssRNA)
RNA: GGGAGUUCUACAGUCCGACGAUCGACAGCCGCCAUGUAACUGAGAGCAGCCUCACGGGUUUCGCCAUUUAACAAAAUACUAUGCAGAAUCUUAAAAAGCUCUUGCCUUCCGAGCUCUAAGUAAUGCUGCAAUGAUUGGCUAACCAACAGAGGAUUGAGCAUCA
B20: chr14:78183846:78183847:+_ENSG00000119705_ENST00000557342|hu_hu|hu_hu_hu_mus_False|18_98 (ssRNA)
RNA: GGGAGUUCUACAGUCCGACGAUCUCUCAGAAAUCUUUCUUUCUUUUAUGUUUGAGCUCCGUGCAAAGCCUUUGCUCUUUGAGCUUGAACGUGGAUCUAUGGGAGGGAAAGCACUGUAUUUUCCUGUAAUUUUUUUUUUAAAGACAACAGAGGAUUGAGCAUCA
B21: chr7:135123436:135123437:+_ENSMUSG00000030795_ENSMUST00000077609|mus_mus|FALSE|FALSE (ssRNA)
RNA: GGGAGUUCUACAGUCCGACGAUCGCCUCCGCGACCAUUUCCACCACCCCGAUUGAAGUCAGCUCGGCGGGUAGCAAAUGAAACUUUAAUAGGAUUCCCAGAGAAUUCUUUACCAUCAAACCAGUCGAUAGCUGCUUUAGCAGACAACAGAGGAUUGAGCAUCA
B22: 18916218_18916338_822_CDS_ENSMUSG00000020160_ENSMUST00000068264|mouse|control|control (ssRNA)
RNA: GGGAGUUCUACAGUCCGACGAUCGUGCGGGUACUGAUGCGAGUGCAGAGGAGGCCCGUGGUUCAGGUGGUGGACCGGUUGCAUGGACCUGGCUGCAUGCGGGUCCCCAUACAUCGUGGAGGGGAUGCCUACUCCAUCCAUACCCAACAGAGGAUUGAGCAUCA

Substitutions are numbered along the chain they refer to. The full ranking holds about 24,000 sequences; the median of “enrichment r” is about 0.99, and the highest 2% start at about 3.7. Many of the other results were omitted from the sample, so the highest values are more common in it than they were.

The target in this assay is T1, UNK ZnF1-3. As to the kind of experiment: nsRBNS (natural sequence RNA bind-n-seq); RBNS binding buffer (assumed for nsRBNS): 25 mM Tris pH 7.5, 150 mM KCl, 3 mM MgCl2, 0.01% Triton X-100, 500 ug/ml BSA, 20 U/ml SUPERase-In, 4 C; UNK is unkempt and MSI1 is Musashi-1; names of the RNAs are library labels; protein concentration not given here; high values mean tight binding.
Molecule B1 registered a binding signal of 1.59 enrichment R.

B2 had a binding signal of 1.03 enrichment R. With B3 the figure was 0.645 enrichment R; with B4, 1.19 enrichment R. The molecule B5 displayed a binding signal of 0.581 enrichment R.

B6 had a binding signal of 1.19 enrichment R. Molecule B7 gave a binding signal of 1.83 enrichment R. With B8 the figure was 0.827 enrichment R; with B9, 3.64 enrichment R; with B10, 2.81 enrichment R. With B11 the figure was 5.48 enrichment R. To B12 belongs 0.804 enrichment R. For B13, the binding signal came out at 8.45 enrichment R.

The molecule B14 displayed a binding signal of 3.89 enrichment R.

For B15, the binding signal was determined as 1.11 enrichment R. To B16 belongs 3.65 enrichment R; to B17, 1.62 enrichment R. With B18 the figure was 3.77 enrichment R.

B19 registered a binding signal of 1.03 enrichment R. With B20 the figure was 0.693 enrichment R; with B21, 1.3 enrichment R; with B22, 0.98 enrichment R.

These data come from article PMC12136788.
